Experimental data from PubChem BioAssay (NCI).
This is part of a sample that, as a whole, favours compounds with a hit. Of some 83,000 tested, about 20% had one in any assay.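 Testing used 96-well plates and a 48-hour single-concentration exposure. Example: -40 means 40% of the starting cells died.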 Calls of active or inactive are those of the source. The calls were made as follows: active = growth percent below 10; inactive = the rest.

Experiments:
Test in all cases: NCI-60 one-dose screen, 48 h (100 = growth as untreated, 0 = no growth, -100 = all killed)
Conditions in all cases: 10 µM unless noted
[1] = test system: SK-MEL-2 melanoma
[2] = test system: EKVX NSCLC
[3] = test system: SN12C renal
[4] = test system: UO-31 renal
[5] = test system: ACHN renal
[6] = test system: A498 renal
[7] = test system: CCRF-CEM leukemia
[8] = test system: MOLT-4 leukemia
[9] = test system: SR leukemia
[10] = test system: RPMI-8226 leukemia
[11] = test system: OVCAR-8 ovarian
[12] = test system: OVCAR-5 ovarian
[13] = test system: OVCAR-4 ovarian
[14] = test system: SK-OV-3 ovarian
[15] = test system: OVCAR-3 ovarian
[16] = test system: NCI/ADR-RES ovarian
[17] = test system: IGROV1 ovarian
[18] = test system: HS 578T breast

Measured: growth

COc1cccc(-c2nc3sccn3c2-c2ccnc(NCCNC(=O)Nc3cccc(C(F)(F)F)c3)n2)c1
inactive: [1] 61.9% | [2] 61.5% | [3] 68.8% | [4] 39.7% | [5] 46.2% | [6] 61.6% | [7] 27% | [8] 36.7% | [9] 38.5% | [10] 20.4% | [11] 21.3% | [12] 103% | [13] 91.1% | [14] 78.6% | [15] 66.3% | [16] 27.2%

OC[C@@H](O)C(O[C@@H]1O[C@H](CO)[C@H](O)[C@H](O)[C@H]1O)[C@H](O)[C@@H](O)CO (some centres not stated)
inactive: [1] 106% | [2] 95.4% | [3] 101% | [4] 75.5% | [5] 94.4% | [6] 111% | [7] 106% | [8] 106% | [9] 87.4% | [10] 103% | [11] 98.6% | [12] 91.8% | [13] 106% | [14] 99.5% | [17] 95.9% | [15] 103% | [18] 129% | [16] 95.4%

CCN(CC)CCNC(=O)c1c(C)[nH]c(/C=C2\C(=O)Nc3cc(NC(=O)NC(=O)c4ccc(OC)cc4F)ccc32)c1C
inactive: [1] 128% | [2] 114% | [3] 97.3% | [4] 96.2% | [5] 38.2% | [6] 77.6% | [7] 42.4% | [8] 38.2% | [9] 10.6% | [10] 75.7% | [11] 34% | [12] 120% | [13] 111% | [14] 129% | [17] 98.5% | [15] 111% | [18] 84.4% | [16] 88.3%

COc1ccc(C(=O)NC(=O)Nc2ccc3c(c2)NC(=O)/C3=C\c2[nH]c(C)c(C(=O)O)c2C)c(F)c1
active: [10] 6.29% | [15] 5.25%
inactive: [1] 55.3% | [2] 94.4% | [3] 57.9% | [4] 88.4% | [5] 55.2% | [6] 64.8% | [7] 84.3% | [8] 86.2% | [9] 58.2% | [11] 56.4% | [12] 98.8% | [13] 12% | [14] 74.1% | [17] 46.8% | [18] 49.4% | [16] 74.1%

CN[C@@H](CCCNC(N)=NC/C=C(/C)CCC=C(C)C)C(=O)N(C)[C@@H](CCCNC(N)=NCC=C(C)C)C(=O)N[C@H](C)[C@H](OS(=O)(=O)O)c1ccc(OS(=O)(=O)O)c(COS(=O)(=O)O)c1
inactive: [1] 105% | [2] 113% | [3] 101% | [4] 97.6% | [5] 113% | [6] 87% | [7] 102% | [8] 96.9% | [9] 114% | [10] 92.9% | [11] 98.4% | [12] 113% | [13] 120% | [14] 110% | [17] 110% | [15] 107% | [18] 97.3% | [16] 105%

COC(=O)c1ccc2c(c1)Oc1ccc(Cl)cc1-c1cc(C)nn1-2
active: [13] -6.66%
inactive: [1] 100% | [2] 66.9% | [3] 51.8% | [4] 82.2% | [5] 22.6% | [6] 62.7% | [7] 78.8% | [8] 99.9% | [9] 69.9% | [10] 74.9% | [11] 72.8% | [12] 91.2% | [14] 53.5% | [17] 61.8% | [15] 39% | [18] 55.1% | [16] 73.4%

O=C(Nc1cccc(-n2ccc3c(NC(=O)c4ccccc4)ncnc32)c1)Nc1ccc(Cl)c(C(F)(F)F)c1
inactive: [2] 32.1% | [3] 40.9% | [4] 43.5% | [5] 25.5% | [6] 42.9% | [7] 16.4% | [8] 15.8% | [9] 17.7% | [10] 16.2% | [11] 25.9% | [12] 48.1% | [13] 64.4% | [14] 52.2% | [17] 32.5% | [15] 26.1% | [16] 34.8%
active: [1] -8.08%

Nc1ncc(-c2ccc3ncnc(Nc4ccc(F)c(Cl)c4)c3c2)cn1
active: [5] -74.2% | [9] -35.1% | [13] -17.3% | [17] 1.68% | [15] -57.4%
inactive: [1] 95% | [2] 40.8% | [3] 37.4% | [4] 12% | [6] 23% | [7] 61.4% | [8] 80.4% | [10] 50% | [11] 61.3% | [12] 80.3% | [14] 65.7% | [18] 34.6% | [16] 59.4%

CCOC(=O)c1[nH]c(-c2ccc(Cl)cc2)cc1-c1cccnc1
inactive: [1] 39.5% | [2] 24.3% | [3] 43.6% | [4] 21% | [5] 35.7% | [8] 11.7% | [9] 12.9% | [11] 39.3% | [12] 47.3% | [13] 51.1% | [17] 43.9% | [18] 16.3% | [16] 12.1%
active: [6] -9.26% | [7] 9.2% | [10] 4.59% | [14] 7.46% | [15] -7.92%

Nc1ncnc2c1c(-c1ccc(Oc3ccccc3)cc1)nn2C[C@@H]1SSC[C@H]1O
active: [1] -14.4% | [4] 0.587% | [6] -5.51% | [8] 0.449% | [9] 4.41% | [14] -8.06% | [17] -10.3%
inactive: [2] 33.2% | [3] 23.3% | [5] 11.6% | [7] 32.9% | [10] 50.9% | [11] 33.3% | [12] 80.8% | [13] 50.2% | [15] 18.3% | [18] 16.9% | [16] 48.3%

Cc1ccc(-c2cn3cc([N+](=O)[O-])ccc3n2)cc1
inactive: [1] 71.5% | [2] 67.4% | [3] 75.3% | [4] 57.2% | [5] 73.4% | [6] 57.6% | [7] 52.6% | [8] 57.6% | [9] 75.5% | [10] 72.6% | [11] 76.7% | [12] 109% | [13] 78.1% | [14] 102% | [17] 71% | [15] 101% | [18] 97.1% | [16] 83.4%

COc1cc(-c2nc(SCC(=O)Nc3ccc(C(C)=O)cc3)[nH]c(=O)c2C#N)cc(OC)c1OC
active: [7] -11.9% | [8] 3.84% | [9] 7.62% | [10] 7.47% | [15] 0.381%
inactive: [1] 35.9% | [2] 33.8% | [3] 29.5% | [4] 49.3% | [5] 41.6% | [6] 18.5% | [11] 23.2% | [12] 51.9% | [13] 61.5% | [14] 34.6% | [17] 38.4% | [18] 10.6% | [16] 75.7%

c1ccc2c(c1)Oc1cccnc1-n1nccc1-2
inactive: [1] 121% | [2] 104% | [3] 101% | [4] 101% | [5] 99.7% | [6] 87.2% | [7] 104% | [8] 109% | [9] 94.2% | [10] 96.9% | [11] 99.6% | [12] 107% | [13] 110% | [14] 104% | [17] 104% | [15] 108% | [18] 90.1% | [16] 100%

O=C(NCCNc1nccc(-c2c(-c3cccc(O)c3)nc3sccn23)n1)c1ccccc1
inactive: [1] 45.5% | [2] 94.2% | [3] 66.4% | [4] 87.7% | [5] 60.5% | [6] 48% | [7] 47.3% | [8] 67.1% | [9] 68% | [10] 76.8% | [11] 66.6% | [12] 90.6% | [13] 98% | [14] 65.1% | [17] 57.4% | [15] 92.3% | [16] 99.7%

Fc1ccc(Nc2ncnc3ccc(-c4cn[nH]c4)cc23)cc1Cl
inactive: [1] 45.3% | [2] 22.4% | [3] 56.8% | [4] 45.6% | [5] 26.1% | [7] 75.3% | [8] 56.7% | [10] 38.9% | [11] 44.1% | [12] 75.7% | [13] 55.5% | [15] 50.6% | [18] 31.4% | [16] 51.6%
active: [6] 7.79% | [9] 0.823% | [14] -11.6% | [17] 5.6%

COc1ccc(C(=O)NC(=O)Nc2ccc3c(c2)NC(=O)/C3=C\c2[nH]c(C)c(CCC(=O)O)c2C)c(F)c1
inactive: [2] 73.1% | [3] 39.7% | [4] 55.6% | [5] 67% | [7] 12.2% | [8] 54.6% | [9] 18.8% | [10] 13% | [12] 64.4% | [13] 77% | [14] 56.6% | [17] 43% | [15] 23.4% | [16] 88.7%
active: [1] -0.585% | [6] -0.45% | [11] 8.62% | [18] -5.02%

Cc1ccc(=O)n(-c2ccc(Br)cc2F)c1
inactive: [1] 116% | [2] 99.5% | [3] 107% | [4] 90.7% | [5] 94.6% | [6] 84% | [7] 99.9% | [8] 108% | [9] 108% | [10] 101% | [11] 99% | [12] 105% | [13] 97.3% | [14] 90.4% | [17] 97.6% | [15] 109% | [18] 100% | [16] 104%
